Data taken from PubChem BioAssay AID588800 (Johns Hopkins Ion Channel Center, 2011).
Active and inactive are the calls of the source.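 Rule for the calls: active = peak inhibition of the KCNQ2 potassium channel above 30% at some tested dose, plus a fitted dose response curve; inactive = no inhibition at any dose, or no curve.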

target: Potassium voltage-gated channel subfamily KQT member 2 (Rattus norvegicus) (UniProt O88943); assay: blockade of KCNQ2 thallium flux – cell-based, FluxOR thallium flux, CRC set 2, selectivity assay for KCNK9 inhibitor project, SAR follow-up (AID 588800); conditions: KCNQ2-expressing cells; series mostly up to 30 µM
Sequence (O88943 whole entry, looked up): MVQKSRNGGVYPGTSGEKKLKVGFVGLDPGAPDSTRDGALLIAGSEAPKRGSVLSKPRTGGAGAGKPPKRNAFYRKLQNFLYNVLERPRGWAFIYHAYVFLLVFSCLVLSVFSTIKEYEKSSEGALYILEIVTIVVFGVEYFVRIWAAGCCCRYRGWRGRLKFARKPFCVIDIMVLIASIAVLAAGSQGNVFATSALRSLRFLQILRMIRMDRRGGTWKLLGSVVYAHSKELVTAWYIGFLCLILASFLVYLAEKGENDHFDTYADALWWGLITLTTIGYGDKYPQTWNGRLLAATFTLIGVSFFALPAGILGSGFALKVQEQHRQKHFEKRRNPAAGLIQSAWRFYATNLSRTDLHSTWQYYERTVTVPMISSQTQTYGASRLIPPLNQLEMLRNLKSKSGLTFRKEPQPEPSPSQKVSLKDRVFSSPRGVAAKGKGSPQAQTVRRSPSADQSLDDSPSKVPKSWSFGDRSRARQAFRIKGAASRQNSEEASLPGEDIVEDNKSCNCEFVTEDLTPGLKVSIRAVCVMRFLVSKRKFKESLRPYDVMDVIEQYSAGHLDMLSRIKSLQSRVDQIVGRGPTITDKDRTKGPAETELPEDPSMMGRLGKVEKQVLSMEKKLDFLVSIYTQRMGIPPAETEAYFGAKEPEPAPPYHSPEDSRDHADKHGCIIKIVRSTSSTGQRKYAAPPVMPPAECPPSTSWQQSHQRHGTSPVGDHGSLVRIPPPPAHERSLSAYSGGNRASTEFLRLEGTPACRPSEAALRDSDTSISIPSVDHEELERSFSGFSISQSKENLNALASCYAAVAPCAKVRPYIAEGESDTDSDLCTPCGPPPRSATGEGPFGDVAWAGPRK

outcome, inactive:
COc1cccc(-c2n[nH]c(=S)n2C(C)C2CC3CCC2C3)c1 (stereo not given)
Cc1cccc(C(=O)Nc2cccc(NC(=O)C3CCCCC3)c2)c1
COc1ccccc1NC(=O)c1cccc(NC(=O)c2ccccc2OC)c1
Cc1cccc(C(=O)Nc2cccc(NC(=O)c3ccccc3C)c2)c1
CCOc1ccc(NC(=O)c2cccc(NC(=O)C3CCCC3)c2)cc1
COc1cccc(OC)c1C(=O)Nc1cccc(NC(=O)c2cccc(C)c2)c1
CCOc1ccccc1NC(=O)c1cccc(NC(=O)C2CC2)c1
COc1ccc(C(=O)Nc2cccc(NC(=O)c3cccc(C)c3)c2)cc1
Cc1cccc(C(=O)Nc2cccc(NC(=O)c3cccs3)c2)c1
CCOc1ccccc1NC(=O)c1cccc(NC(=O)C2CCCCC2)c1
Cc1ccccc1C(=O)Nc1cccc(NC(=O)c2ccccc2)c1
CCOc1ccccc1NC(=O)c1cccc(NC(=O)CC2CCCC2)c1
CC(C1CC2CCC1C2)n1c(-c2ccsc2)n[nH]c1=S (stereo not given)
Cc1cccc(-c2n[nH]c(=S)n2C(C)C2CC3CCC2C3)c1 (stereo not given)
Cc1cccc(C(=O)Nc2cccc(NC(=O)c3ccncc3)c2)c1
Cc1cccc(C(=O)Nc2cccc(NC(=O)c3ccccc3OCC(C)C)c2)c1
Cc1cccc(C(=O)Nc2cccc(NC(=O)c3ccc(C(C)(C)C)cc3)c2)c1
Cc1cccc(C(=O)Nc2cccc(NC(=O)c3ccccc3)c2)c1
CCOc1cccc(NC(=O)c2cccc(NC(=O)C3CCCC3)c2)c1
O=C(Nc1cccc(NC(=O)c2ccccc2Cl)c1)c1ccccc1
CCOc1ccccc1C(=O)Nc1cccc(NC(=O)c2ccccc2OC)c1
O=C(Nc1cccc(NC(=O)c2cccc(Cl)c2)c1)c1ccccc1
CC(C1CC2CCC1C2)n1c(-c2ccccc2Cl)n[nH]c1=S (stereo not given)
Cc1ccc(-c2n[nH]c(=S)n2C(C)C2CC3CCC2C3)cc1 (stereo not given)
O=C(Nc1cccc(NC(=O)c2ccccc2C(F)(F)F)c1)c1ccccc1
O=C(Nc1cccc(NC(=O)c2cccc(C(F)(F)F)c2)c1)c1ccccc1
CCOc1ccccc1NC(=O)c1cccc(NC(=O)c2cccc(C)c2)c1
O=C(Nc1cccc(NC(=O)c2ccccn2)c1)c1ccccc1
CCOc1ccccc1NC(=O)c1cccc(NC(=O)c2ccc(OC)cc2)c1
COc1ccccc1C(=O)Nc1cccc(NC(=O)c2ccccc2C(C)C)c1
CC(c1ccco1)n1c(-c2ccoc2)n[nH]c1=S (stereo not given)
Cc1cccc(C(=O)Nc2ccccc2NC(=O)c2ccccc2)c1
CCOc1ccccc1C(=O)Nc1cccc(NC(=O)c2ccccc2C(F)(F)F)c1
COc1ccccc1-c1n[nH]c(=S)n1C(C)C1CC2CCC1C2 (stereo not given)
Cc1cccc(C(=O)Nc2cccc(NC(=O)c3ccc(C(F)(F)F)cc3)c2)c1
